Calls of active or inactive are those of the source. Unless noted, how the calls were made is not given here.

Experiment [1] in a line: compound effects on lung adenocarcinoma cell viability – A549, calcein-AM fluorescence, 48 h, basal, profiling panel (AID 1162). Further: test concentration not given here. The note with it: higher = more signal.
Experiment [2] is described as follows: compound effects on differentiated 3T3-L1 adipocyte viability – cell-based, 3T3-L1 adipocytes, calcein-AM fluorescence, 48 h, basal, profiling panel (AID 1163). Further: test concentration not given here. Particulars: 3T3-L1 adipocytes viability, higher = more signal.
The nature of experiment [3]: compound effects on hepatocellular carcinoma cell viability – HepG2, calcein-AM fluorescence, 48 h, basal, profiling panel (AID 1164). Further: test concentration not given here. Particulars: higher = more signal.
Experiment [4] is described as follows: compound effects on multiple myeloma cell viability – MM1S, calcein-AM fluorescence, 48 h, basal, profiling panel (AID 1165).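 Further: viability of MM1S multiple myeloma cells under basal unstimulated conditions; test concentration not given here.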 Particulars: higher = more signal.
Experiment [5] is described as follows: calcein-AM signal in unstimulated myeloma cells – cell-based, calcein-AM fluorescence, 48 h, PK04 Diversity Set, profiling panel (AID 1166).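 Further: cells grown under basal conditions without added stimulus; test concentration not given here.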 Particulars: RPMI8226 myeloma viability, higher = more signal.
A short description of experiment [6]: JC-1 mitochondrial signal, unstimulated HepG2 cells – cell-based, JC-1 fluorescence, 24 h, 100 nL compound, profiling panel (AID 1167). Further: test concentration not given here. Particulars: HepG2 mitochondrial potential, higher = more signal.
Experiment [7] can be described thus: JC-1 mitochondrial signal, unstimulated adipocytes – cell-based, JC-1 fluorescence, 3T3-L1 adipocytes, 24 h, 100 nL compound, profiling panel (AID 1168). Further: test concentration not given here. Particulars: JC-1 mitochondrial fluorescence, higher = more signal, called active from +8 up or from −8 down.
The nature of experiment [8]: JC-1 mitochondrial signal, unstimulated myeloma cells – cell-based, JC-1 fluorescence, RPMI8226, 24 h, 100 nL compound, profiling panel (AID 1169). Further: test concentration not given here. The note with it: JC-1 mitochondrial potential fluorescence, higher = more signal.
Experiment [9] in a line: JC-1 mitochondrial signal, unstimulated MM1S myeloma – cell-based, JC-1 fluorescence, 24 h, 100 nL compound, profiling panel (AID 1170). Further: test concentration not given here. The note with it: MM1S mitochondrial potential, higher = more signal.
Experiment [10] is described as follows: resazurin metabolic signal in A549 cells – cell-based, resazurin fluorescence, 24 h, PK04 Diversity Set, profiling panel (AID 1171). Further: test concentration not given here. Particulars: A549 viability, higher = more signal, called active from +8 up or from −8 down.
Experiment [11] can be described thus: resazurin metabolic signal in HepG2 cells – cell-based, resazurin fluorescence, 24 h, PK04 Diversity Set, profiling panel (AID 1172). Further: test concentration not given here. The note with it: HepG2 viability, higher = more signal.
The nature of experiment [12]: budding yeast growth changes without added modifier – OD600, strain BY4716, 24 h, basal condition, primary screen (AID 1173). The note with it: S. cerevisiae BY4716 growth, OD600, 24 h; higher = more signal, called active from +8 up or from −8 down.
The nature of experiment [13]: viability profiling in MM1S myeloma cells – cell-based, resazurin fluorescence, basal, 24 h, PK04 Diversity Set, profiling panel (AID 1174). Further: test concentration not given here. Particulars: higher = more signal, called active from +8 up or from −8 down.
The target of experiment [14] is Dihydroorotate dehydrogenase (quinone), mitochondrial (Plasmodium falciparum (isolate 3D7)) (UniProt Q08210). Put plainly: inhibition of P. falciparum DHODH – biochemical, C-terminal His tag, absorbance 600 nm, primary screen (AID 1175).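 Further: recombinant parasite enzyme with a five histidine tag at its C terminus; test concentration not given here.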 The note with it: PfDHODH enzyme, DCIP absorbance 600 nm; higher = more signal, called active from +8 up or from −8 down.
Sequence of Dihydroorotate dehydrogenase (quinone), mitochondrial (Plasmodium falciparum (isolate 3D7)) (Q08210 whole entry, looked up): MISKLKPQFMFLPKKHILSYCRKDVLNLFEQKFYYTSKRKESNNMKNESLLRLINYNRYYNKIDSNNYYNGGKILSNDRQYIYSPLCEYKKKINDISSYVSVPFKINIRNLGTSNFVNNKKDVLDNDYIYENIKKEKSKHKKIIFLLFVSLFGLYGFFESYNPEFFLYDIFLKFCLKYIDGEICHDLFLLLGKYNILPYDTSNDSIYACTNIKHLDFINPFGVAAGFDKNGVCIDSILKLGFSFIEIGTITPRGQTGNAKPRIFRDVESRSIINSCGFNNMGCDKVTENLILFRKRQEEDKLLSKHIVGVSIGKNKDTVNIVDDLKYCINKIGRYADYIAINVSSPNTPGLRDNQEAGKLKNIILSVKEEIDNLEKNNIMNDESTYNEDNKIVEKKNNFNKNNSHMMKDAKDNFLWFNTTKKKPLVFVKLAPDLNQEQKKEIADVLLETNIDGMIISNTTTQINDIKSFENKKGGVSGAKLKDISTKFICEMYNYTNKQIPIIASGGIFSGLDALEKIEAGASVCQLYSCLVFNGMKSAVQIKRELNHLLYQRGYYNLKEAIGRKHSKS
Experiment [15] can be described thus: inhibition of PAO1 biofilm formation – strain PAO1, LB-PBS medium, absorbance 600 nm, primary screen (AID 1176). Further: test concentration not given here. Particulars: P. aeruginosa PAO1 growth/biofilm, A600, 12 h; higher = more signal.
Experiment [16] in a line: growth modulation of vineyard yeast isolate – strain RM11-1a, OD600, basal, 24 h, primary screen (AID 1177).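 Further: cultures grown under basal conditions with no added stressor; test concentration not given here.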 Particulars: S. cerevisiae RM11-1a growth, OD600, 24 h; higher = more signal, called active from +8 up or from −8 down.
Experiment [17] is described as follows: growth of efflux-deficient E. coli DRC39 – strain DRC39, OD650, 24 h, E. coli filamentation inducers, primary screen (AID 1178).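 Further: growth measured as culture turbidity by optical density at 650 nm; test concentration not given here.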 The note with it: E. coli DRC39 acrAB, higher = more signal, called active from +8 up or from −8 down.
The nature of experiment [18]: growth of efflux-deficient E. coli DRC39 – strain DRC39, OD650, 48 h, E. coli filamentation inducers, primary screen (AID 1179).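 Further: screen aims at cell division blockers that make cells filament.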 Particulars: E. coli DRC39 delta-acrAB growth, higher = more signal, called active from +8 up or from −8 down.
A short description of experiment [19]: viability profiling in RPMI8226 myeloma cells – cell-based, resazurin fluorescence, basal, 24 h, PK04 Diversity Set, profiling panel (AID 1180).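 Further: RPMI8826 multiple myeloma cell line at 5000 cells per well; test concentration not given here.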 Particulars: higher = more signal.
Experiment [20] concerns the target E3 ubiquitin-protein ligase XIAP (Homo sapiens) (UniProt P98170). Briefly: small molecules binding XIAP protein – biophysical, small-molecule microarray, fluorescence 635 nm, primary screen (AID 1181).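 Further: score merges 667 nm emission and signal to noise over triplicate slides.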 Particulars: higher = more signal.

Sequence of E3 ubiquitin-protein ligase XIAP (Homo sapiens) (P98170 whole entry, looked up): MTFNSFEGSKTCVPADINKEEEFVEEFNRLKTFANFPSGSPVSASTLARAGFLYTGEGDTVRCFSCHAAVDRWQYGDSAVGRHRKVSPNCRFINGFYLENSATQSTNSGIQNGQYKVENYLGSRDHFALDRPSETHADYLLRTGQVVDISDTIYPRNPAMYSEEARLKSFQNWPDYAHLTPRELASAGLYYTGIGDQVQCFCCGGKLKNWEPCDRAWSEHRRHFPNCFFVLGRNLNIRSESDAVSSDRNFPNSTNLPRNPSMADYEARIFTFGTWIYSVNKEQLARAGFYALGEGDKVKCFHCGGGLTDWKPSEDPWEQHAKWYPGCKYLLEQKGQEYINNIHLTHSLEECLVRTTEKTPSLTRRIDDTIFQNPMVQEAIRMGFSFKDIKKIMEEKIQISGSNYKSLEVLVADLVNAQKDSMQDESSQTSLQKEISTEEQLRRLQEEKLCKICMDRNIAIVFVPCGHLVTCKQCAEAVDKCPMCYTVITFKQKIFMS

As to `O=C1C=C[C@@H](O)[C@@H]2[C@@H]3C(=O)N(c4cccc(Oc5ccccc5)c4)C(=O)[C@@H]3CC[C@@H]12`, the z-score in [1] was -0.496; in experiment [2], 1.38; in [3] it was 0.0765; in experiment [4], -1.03; in [5], -2.47; in [6] it was 0.111. Also, the z-score is 0.717 (inactive) in experiment [7]; -0.618 in [8]; -0.72 in experiment [9]; -0.869 (inactive) in experiment [10]; -0.553 in experiment [11]; -1.82 (inactive) in [12]. Moreover, the z-score in [13] was -0.136 (inactive); in [15] it was 0.188 (inactive); in experiment [16], -0.518 (inactive); in experiment [17] it was 0.318 (inactive); in [18], -1.71 (inactive); in experiment [19], 0.088. Moreover, the composite z-score in experiment [14] was -2.96 (inactive); in [20], 0.242.
On to `C[C@H]1CC[C@H]2C(=O)O[C@H](CO)CN2[C@@H]1c1ccc(Br)cc1`, for which the z-score was 0.889 in experiment [1]; -0.214 in experiment [2]; 0.547 in experiment [3]; 0.349 in [4]; -0.73 in experiment [5]; 0.0194 in experiment [6]. The z-score is -0.526 (inactive) in experiment [7]; 0.301 in experiment [8]; -0.434 in experiment [9]; 0.581 (inactive) in experiment [10]; 0.72 in experiment [11]; -8.2 (active) in experiment [12]. Also, the z-score is 0.678 (inactive) in experiment [13]; 0.441 (inactive) in experiment [15]; -0.356 (inactive) in [16]; 0.342 (inactive) in experiment [17]; -0.016 (inactive) in experiment [18]; -0.817 in [19]. Further, the composite z-score in experiment [14] was 0.586 (inactive); in experiment [20], 0.0733.
On to `CO[C@H]1COC(=O)CC=C[C@@H](C)COC(=O)[C@H]2CCCN2C(=O)CC=C[C@H]1C`, for which the z-score is 1.22 in [1]; -0.429 in experiment [2]; 0.707 in experiment [3]; 0.462 in experiment [4]; 0.18 in experiment [5]; 0.722 in experiment [6]. The z-score was 0.00299 (inactive) in experiment [7]; 0.418 in [8]; 0.748 in [9]; -0.823 (inactive) in experiment [10]; -0.3 in [11]; -0.872 (inactive) in experiment [12]. For the same compound, the z-score in experiment [13] was -0.0093 (inactive); in experiment [15] it was 0.246 (inactive); in experiment [16], 0.473 (inactive); in experiment [17] it was 1.14 (inactive); in [18] it was 0.745 (inactive); in [19], -0.258. Further, the composite z-score in experiment [14] was 0.119 (inactive); in experiment [20], 0.0595.
With `COC(=O)[C@H](C)NC(=O)CCC1CC(OC(=O)NCc2cccc3ccccc23)CC2(CCCC(COC(=O)NCCC(C)C)O2)O1` (stereo not given in full), the z-score in experiment [1] was 0.505; in experiment [2] it was -0.0667; in [3], -1.75; in experiment [4], -3.38; in [5], -3.49; in experiment [6], -0.653. The z-score in experiment [7] is 0.112 (inactive); in experiment [8], -0.51; in experiment [9], -1.82; in experiment [10], 0.236 (inactive); in experiment [11], 0.817; in [12], -0.274 (inactive). The z-score in experiment [13] is 0.505 (inactive); in [15], -0.0691 (inactive); in [16], -0.186 (inactive); in experiment [17], 0.443 (inactive); in experiment [18], 0.594 (inactive); in experiment [19], 0.452. In addition, the composite z-score is -1.24 (inactive) in [14] and -0.191 in experiment [20].
Consider `CCc1cc2c(nc1CC)CCN(CCC(C)=NOC[C@@H](C)[C@H](OCc1ccccc1)C(C)C)C2`, for which the z-score in experiment [1] is 1.58; in experiment [2], 0.546; in [3] it was 1.43; in experiment [4], -2; in [5], -0.584; in experiment [6] it was 2. For the same compound, the z-score in experiment [7] is 1 (inactive); in experiment [8] it was 0.278; in experiment [9], 0.486; in experiment [10], -0.445 (inactive); in experiment [11], -0.0541; in [12], -0.258 (inactive). For the same compound, the z-score is 0.0348 (inactive) in experiment [13]; -0.537 (inactive) in experiment [15]; -2.21 (inactive) in [16]; -0.231 (inactive) in experiment [17]; -0.313 (inactive) in experiment [18]; -0.261 in experiment [19]. Besides, the composite z-score in experiment [14] was -1.67 (inactive); in experiment [20] it was -0.11.

These data come from PubChem BioAssay.
